HTR5A inv ctr – inverse agonist of human HTR5A in OPRM1-OPRD1 counter-screen; AID 504634; inhibition, % at 9.3 µM; HTR5A cell line, luminescence, inverse agonism; P47898; 340,000 tested, 0.083% active; in the data active means inhibition mostly above about 23%, no sharp cut-off; inactive means mostly below about 18%
m5-HT2A agonist – mouse HTR2A agonism via beta-arrestin recruitment. activation, % at 7.6 µM. CHO-K1 mHTR2A beta-arrestin complementation, luminescence; percent of 30 µM serotonin response. 360,000 tested, 0.66% active;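 active means activation above a run cutoff, the mean activation of all tested compounds plus 3 SD, cut at about 14% in these data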
HTR5A ag ctr – HTR5A agonism, opioid heterodimer counter-screen; HTR5A agonist assay, luminescence, cell-based; AID 504692; activation, % at 9.3 µM; 340,000 tested, 0.61% active; in the data active means activation mostly above about 9.5%, no sharp cut-off; inactive means mostly below about 7.6%
OPRM1-OPRD1 inv – inverse agonist of human OPRM1-OPRD1 heterodimerization | 340,000 tested, 0.21% active | inhibition, % at 9.3 µM | cell-based MOR-DOR heterodimer luminescence, inverse agonism | P35372+P41143; in the data active means inhibition above about 22%, passing the limit was not always enough
Target sequence (P35372 whole entry, looked up): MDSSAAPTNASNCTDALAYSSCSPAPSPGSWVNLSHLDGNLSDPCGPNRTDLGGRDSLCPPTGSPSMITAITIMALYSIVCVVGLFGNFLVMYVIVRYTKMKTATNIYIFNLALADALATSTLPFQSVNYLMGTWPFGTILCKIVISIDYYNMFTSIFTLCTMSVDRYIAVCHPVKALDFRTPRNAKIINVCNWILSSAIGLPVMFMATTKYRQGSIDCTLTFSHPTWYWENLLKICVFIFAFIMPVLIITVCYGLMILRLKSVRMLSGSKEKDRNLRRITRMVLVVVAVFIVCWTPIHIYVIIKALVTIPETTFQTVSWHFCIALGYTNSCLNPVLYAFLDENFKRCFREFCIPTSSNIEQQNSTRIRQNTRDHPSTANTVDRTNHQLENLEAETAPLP
Target sequence (P41143 whole entry, looked up): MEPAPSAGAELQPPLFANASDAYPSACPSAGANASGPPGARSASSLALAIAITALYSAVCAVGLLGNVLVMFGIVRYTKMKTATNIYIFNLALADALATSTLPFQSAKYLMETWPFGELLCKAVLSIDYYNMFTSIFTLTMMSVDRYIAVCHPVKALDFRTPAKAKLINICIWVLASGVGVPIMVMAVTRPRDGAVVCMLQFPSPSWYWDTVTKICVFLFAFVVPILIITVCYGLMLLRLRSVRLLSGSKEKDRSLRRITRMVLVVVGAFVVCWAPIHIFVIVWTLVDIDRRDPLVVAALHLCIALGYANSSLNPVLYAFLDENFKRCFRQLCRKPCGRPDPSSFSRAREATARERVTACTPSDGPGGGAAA
MOR-DOR ag-1 – OPRM1-OPRD1 heterodimerization agonism; P35372+P41143; cells, luminescence; activation, % at 9.3 µM; 340,000 tested, 0.3% active; AID 504326
MOR-DOR ag-2 – opioid heterodimer agonism, HTR5A counter-screen; activation, % at 9.3 µM; shares compounds with HTR5A ag ctr; U2OS counter-screen cells, complementation luminescence, 3 h; 800 tested, 13% active
HTR5A ag confirm – confirmation of human HTR5A agonists; shares compounds with HTR5A ag ctr; HTR5A agonist cell assay, luminescence; activation, % at 9.3 µM; 800 tested, 17% active; in the data active means activation above about 17%
Of the large screens only hits and unclear results are named; the others gave an inactive call (follow-up assays come after a bar, where shown); ! = repeats disagree. Sampled rows, rich in hits. Any-hit rate of the full collection: about 1.6%. Unless noted, no stated cut-off is given here; in the data, active means activation above about 18%; inactive means the rest.

CC(C)COc1ccc(-c2nnc(-c3ccco3)o2)cc1	none
COc1ccc(NC(=O)CSc2nnc(Cc3cccn3C)n2-c2ccc(C)cc2)cc1OC	HTR5A ag ctr 15 | MOR-DOR ag-2 inactive | HTR5A ag confirm inactive
CC(=O)N1CCc2c(sc(NC(=O)C3CC3)c2-c2nc3ccccc3s2)C1	HTR5A ag ctr 16 | MOR-DOR ag-2 inactive | HTR5A ag confirm inactive
COc1ccc(NC(=O)N2CCCC(c3nc(-c4ccc(OC)cc4)no3)C2)cc1 (stereo not drawn)	none
COc1ccc2nc(SCC(=O)NC3CCCCC3C)[nH]c2c1 (stereo not drawn)	none
c1ccc(-c2nc(C3CCCCC3)c3sccc3n2)cc1	none
COc1cc(/C=C/C(=O)O)cc(OC)c1OC	HTR5A ag ctr 39 | MOR-DOR ag-2 inactive | HTR5A ag confirm inactive
COc1ccc(NC(=S)NCCc2c[nH]c3ccc(OC)cc23)c(OC)c1	HTR5A ag ctr 16 | MOR-DOR ag-2 inactive | HTR5A ag confirm inactive
Cc1c(CCOC(=O)C2C3CC4CC(C3)CC2C4)sc[n+]1CC(=O)c1ccc(Br)cc1 (stereo not drawn)	HTR5A ag ctr 18! | MOR-DOR ag-2 inactive | HTR5A ag confirm inactive
Cc1cc(-c2nnc(CCC(=O)NC(Cc3ccccc3)c3ccccc3)o2)no1 (stereo not drawn)	none
COc1ccccc1CC(=O)Nc1cc(C)on1	none (no result: HTR5A inv ctr, HTR5A ag ctr, OPRM1-OPRD1 inv, MOR-DOR ag-1)
O=C(NCCc1c[nH]c2ccccc12)/C(=C\c1cccnc1)NC(=O)c1ccccc1Br	HTR5A ag ctr 22 | MOR-DOR ag-2 inactive | HTR5A ag confirm inactive
CC(C)Oc1ccc(C(=O)Nc2ccc(N3CCCC3)cc2)cc1	HTR5A ag ctr 17 | MOR-DOR ag-2 inactive | HTR5A ag confirm inactive
O=S(=O)(Nc1ccc(-c2ccc3nncn3n2)cc1)c1ccccc1F	none
Cc1ccc(Nc2nc(-c3cccnc3)nc3ccccc23)cc1	none
O=S(=O)(Nc1cccc(-c2ccc3nncn3n2)c1)c1ccccc1F	HTR5A ag ctr 20 | MOR-DOR ag-2 18 | HTR5A ag confirm inactive
COc1ccc2cc3cc(C(=O)NCc4ccc5c(c4)OCO5)oc3nc2c1	none
Cn1c(NC(=O)c2cccc(Cn3cc(Cl)cn3)c2)nc2ccccc21	none
CCN1CCN(C(=O)c2ccc3c(c2)N(Cc2ccccc2)C(=O)c2ccccc2S3=O)CC1 (stereo not drawn)	none
CCCc1cc(=O)oc2cc(C)cc(OCC(=O)Nc3ccc(S(N)(=O)=O)cc3)c12	none
COc1ccc(C(=O)NC2CCCCCC2)cc1S(=O)(=O)Nc1ccc(Br)cc1	HTR5A ag ctr 15 | MOR-DOR ag-2 inactive | HTR5A ag confirm inactive
COc1ccc2[nH]cc(CCNS(=O)(=O)Cc3ccccc3)c2c1	HTR5A ag ctr 22 | MOR-DOR ag-2 inactive | HTR5A ag confirm inactive
Cc1ccc(-c2noc(CN3CCN(c4ccccc4F)CC3)n2)cc1	HTR5A ag ctr 20 | MOR-DOR ag-2 inactive | HTR5A ag confirm inactive
CCN(CC)CCCNc1ccc(-c2nnc(-c3ccc(OCC(C)C)cc3)o2)cn1	HTR5A ag ctr 18 | MOR-DOR ag-2 inactive | HTR5A ag confirm inactive
O=C(NCc1ccco1)c1ccc(Br)s1	none
CC1=CC(C)(C)N2C(=O)C3(NCCc4c3[nH]c3ccccc43)c3cc(C)cc1c32 (stereo not drawn)	HTR5A ag ctr 16 | MOR-DOR ag-2 32 | HTR5A ag confirm inactive
CCC(=O)N1CCN(c2ccc(NC(=O)c3cc4ccccc4o3)cc2Cl)CC1	none
COc1ccccc1CNCC(=O)Nc1ccc(C#N)cc1	none
CCOC(=O)CCNCc1ccc(OC)c(OC)c1	none
NC(=O)C1CCN(Cc2nc(-c3ccccc3)no2)CC1	HTR5A ag ctr 17 | MOR-DOR ag-2 inactive | HTR5A ag confirm inactive
COc1ccc2[nH]cc(CCNC(=O)Cc3ccc(Cl)cc3)c2c1	HTR5A ag ctr 17 | MOR-DOR ag-2 inactive | HTR5A ag confirm 37
Cc1ccc(S(=O)(=O)N(c2nc(N(C)C)nc(N(C)C)n2)n2cnnc2)cc1	none
Cc1cccc(NC(=O)N2CCC(NC(=O)C3CCCCC3)CC2)c1	HTR5A ag ctr 17 | MOR-DOR ag-2 inactive | HTR5A ag confirm inactive
CC(Sc1ncnc2sccc12)C(=O)Nc1ccc(C(N)=O)cc1 (stereo not drawn)	none
CCOC(=O)c1ccc(Nc2nc(-c3cccnc3)nc3ccccc23)cc1	HTR5A ag ctr 29 | MOR-DOR ag-2 inactive | HTR5A ag confirm inactive
Cn1c(=O)c2[nH]c(N3CCN(c4ccccc4)CC3)nc2n(C)c1=O	none
Cc1ccc(S(=O)(=O)N(C)CC(=O)Nc2ccccc2N2CCCC2)cc1	none
Cc1cccc(C(=O)Nc2sc(C)c(-c3ccccc3)c2C#N)c1	HTR5A ag ctr 17 | MOR-DOR ag-2 inactive | HTR5A ag confirm inactive
O=C(NCCc1ccccn1)C(F)(F)C(F)(F)C(F)(F)C(F)(F)C(F)(F)C(F)F	none
Cc1ccnc(NC(=O)CNC(=O)c2ccc(Br)o2)c1	none
CC(C)C(=O)N1CCCC1(C)C(=O)NCc1ccccn1 (stereo not drawn)	none (no result: HTR5A inv ctr, HTR5A ag ctr, OPRM1-OPRD1 inv, MOR-DOR ag-1)
COc1ccc(OCCC(=O)Nc2cc3c(cc2C(=O)O)OCCCO3)cc1	HTR5A ag ctr 15 | MOR-DOR ag-2 inactive | HTR5A ag confirm inactive
O=C(O)c1ccc2c(c1)N(Cc1ccccc1F)C(=O)c1ccccc1S2=O (stereo not drawn)	HTR5A ag ctr 16 | MOR-DOR ag-2 inactive | HTR5A ag confirm inactive
COc1ccc2[nH]c(C)c(CCNC(=S)Nc3cc(C)cc(C)c3)c2c1	HTR5A ag ctr 20 | MOR-DOR ag-2 inactive | HTR5A ag confirm inactive
CCCC(C)NC(=O)CSc1nnc(-c2c[nH]c3ccccc23)o1 (stereo not drawn)	none
CC(C)OP(=O)(OC(C)C)/C(C=O)=N\Nc1ccc([N+](=O)[O-])cc1	none
CC(C)CCNC(=O)CCn1nc(-c2ccc(Cl)cc2)ccc1=O	none
CCC(C)Sc1nnc(CSc2nc3nc(C)cc(C)n3n2)o1 (stereo not drawn)	none
CCS(=O)(=O)c1nc(S(=O)(=O)c2ccc(C)cc2)c(N2CCCC2)s1	none
CC(Sc1nnc(-c2ccco2)n1C)C(=O)Nc1nccs1 (stereo not drawn)	none
CCOc1ccc(NC(=O)CN(C)C(=O)/C=C/c2ccc(S(=O)(=O)N3CCCCCC3)cc2)cc1OCC	none
O=C(NCCCNC(=O)c1ccccn1)c1ccc(Cl)cc1	HTR5A ag ctr 18 | MOR-DOR ag-2 inactive | HTR5A ag confirm inactive
CCCCOC(=O)c1ccc(OC(=O)c2cccnc2)cc1	none
COC1=C(Br)C(=O)c2ncccc2C1=O	none
CCn1c(NC(=O)c2cccc(Cn3cc(Cl)cn3)c2)nc2ccccc21	HTR5A ag ctr 20 | MOR-DOR ag-2 inactive | HTR5A ag confirm inactive

Bioassay records: PubChem BioAssay, The Scripps Research Institute Molecular Screening Center
